High-throughput results deposited in PubChem BioAssay by The Scripps Research Institute Molecular Screening Center.
Compounds with a hit are over-represented: about 2% of the library has one in this group of screens.
CHO-K1 Ca antag: nonselective inhibitor or artifact in parental CHO-K1 cells. ATP-induced calcium, Fluo-8 fluorescence. inhibition, % at 3 µM. actives 0.6% (n = 360,000). AID 602250;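 active means inhibition above a per-plate cutoff, the plate's mean sample inhibition plus 3 SD, cut at about 24% in these data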
M4 PAM: human M4 muscarinic receptor positive allosteric modulators, primary screen, CHO-K1 cells, Fluo-8 calcium fluorescence | Muscarinic acetylcholine receptor M4 (Homo sapiens), P08173 | activation, % at 3 µM | CHO-K1 hM4/Gqi5, ACh EC20; 0% = ACh EC20, 100% = maximal ACh | actives 0.4% (n = 360,000) | AID 624126, 2012;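 active means activation above its plate's cutoff, the mean activation of sample wells plus 3 SD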
Target sequence (P08173 whole entry, looked up): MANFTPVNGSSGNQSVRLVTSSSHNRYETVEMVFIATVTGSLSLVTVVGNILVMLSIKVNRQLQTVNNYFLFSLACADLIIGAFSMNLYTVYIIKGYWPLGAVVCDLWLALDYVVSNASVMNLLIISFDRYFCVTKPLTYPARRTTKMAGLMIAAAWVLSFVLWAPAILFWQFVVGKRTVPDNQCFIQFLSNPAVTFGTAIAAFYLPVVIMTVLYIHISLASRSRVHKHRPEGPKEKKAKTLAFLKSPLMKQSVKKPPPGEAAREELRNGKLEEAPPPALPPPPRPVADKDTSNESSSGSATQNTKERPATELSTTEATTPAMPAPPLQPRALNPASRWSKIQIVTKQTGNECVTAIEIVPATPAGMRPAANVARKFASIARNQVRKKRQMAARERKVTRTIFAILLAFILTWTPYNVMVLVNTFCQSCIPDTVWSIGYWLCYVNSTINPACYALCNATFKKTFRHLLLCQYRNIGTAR
M1 PAM parental: nonselective calcium activators in parental CHO-K1 cells, primary screen, counter-screen for M1 PAM project, cell-based, Fluo-8 calcium fluorescence, full deck, 1536-well; ATP EC20; 0% at ATP EC20, 100% at ATP max; activation, % at 3 µM; actives 0.02% (n = 360,000);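 active means activation above the run cutoff, the mean activation of all test compounds plus 3 SD, cut at about 40% in these data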;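 further: peak over basal fluorescence ratio in a 140 s read after ATP addition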
CHRM4 antagonist: human M4 muscarinic receptor antagonists, primary screen, CHO cells, Fluo-8 calcium fluorescence; Muscarinic acetylcholine receptor M4 (Homo sapiens), P08173; CHO-hM4 cells, ACh EC80; inhibition, % at 3 µM; actives 0.73% (n = 360,000); AID 624125, 2012;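 active means inhibition above its plate's cutoff, the mean inhibition of sample wells plus 3 SD, cut at about 27% in these data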
M4 ag: human M4 muscarinic receptor agonists, primary screen, CHO-K1 cells, Fluo-8 calcium fluorescence; Muscarinic acetylcholine receptor M4 (Homo sapiens), P08173; CHO-K1 hM4/Gqi5; vehicle 0%, full acetylcholine response 100%; activation, % at 3 µM; actives 0.14% (n = 360,000); AID 624127, 2012;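 active means activation above the run mean over all test wells plus 3 SD, cut at about 32% in these data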;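 further: peak over basal fluorescence ratio per well then scaled between controls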
CHO-K1 Ca ag: counter-screen for M1 agonists: effect in parental CHO-K1 cells; Fluo-8 calcium fluorescence; scaled to maximal ATP response, vehicle zero; activation, % at 3 µM; actives 0.48% (n = 360,000); AID 602248, 2012; in the data active means activation above about 15%;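 further: untransfected CHO-K1 host cells lacking M1 receptor as counterscreen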
A number is an active result; i = inactive.

SMILES	CHO-K1 Ca antag	M4 PAM	M1 PAM parental	CHRM4 antagonist	M4 ag	CHO-K1 Ca ag
COCC1CCCN(C(=O)c2cc(COc3ccc4ncccc4c3)on2)C1 (stereo not drawn)	25	i	i	i	i	i
COc1ccccc1N(C)S(=O)(=O)c1ccc(C(=O)N2CCCc3ccccc32)cc1	i	i	i	i	i	16
COc1cc(-c2cc3nc(NCc4ccco4)ccn3n2)cc(OC)c1OC	31.6	i	i	i	i	i
Cc1ccc2c(c1)[C@H]1[C@H](CO2)[C@H](c2ccccc2)[C@]2(C)C(=O)Nc3ccccc3C(=O)N12	i	i	i	60.3	i	i
O=c1oc2cc(O)c(Cl)cc2c2ccccc12	i	i	i	i	i	i
C/C=C\C=C/C(=O)Nc1cccc(C2=NOC3(C2)C[C@@H](C(N)=O)N(C(=O)/C=C/C=C\C)C3)c1 (stereo partly drawn)	i	i	i	i	i	i
CCC(Oc1nc2ccccc2nc1-c1ccccc1NC(C)=O)C(=O)c1ccccc1 (stereo not drawn)	i	33.1	i	i	i	i
CC/C(CC(C)(C)c1ccccc1)=N\O	i	i	i	i	i	i
COc1cc(/C=N/NC(=O)c2ccc(COc3cc(C)ccc3C(C)C)cc2)cc(OC)c1O	i	i	i	i	i	i
Cc1ccc(S(=O)(=O)N2CCOCC2)cc1NC(=O)Cn1ccsc1=N	i	i	i	i	i	i
c1ccc(-c2cn(-c3ccccc3)c3[n+]2CCS3)cc1	i	i	i	i	i	i
COc1ccc(N(CC(=O)Nc2ccc(OC)c(Cl)c2)S(=O)(=O)c2c(C)noc2C)cc1	i	i	i	i	i	i
CN1C(=O)CC(C(=O)Nc2ccccc2F)SC1=Nc1ccc2c(c1)OCO2 (stereo not drawn)	i	i	i	i	i	i
Cc1nc2ccccc2n1-c1ccccc1	i	i	i	i	i	i
c1ccc(-c2nc(-c3ccco3)n3ccccc23)cc1	i	i	i	i	i	i
O=C(CCNS(=O)(=O)c1ccccc1)NCC1CCCCC1	i	20.7	i	i	i	i
COc1ccc(C2=Nn3c(nnc3-c3ccccc3F)SC2)cc1OC1CCOC1 (stereo not drawn)	i	i	i	i	i	i
CCC(=O)N1CCC1(C)C(=O)Nc1nccs1 (stereo not drawn)	i	i	i	i	i	i
CN(C(=O)CN1C(=O)S/C(=C\c2ccccc2Cl)C1=O)C1CCS(=O)(=O)C1 (stereo not drawn)	28	i	i	i	i	i
COc1cccc(NC(=O)C2CC(=O)N(Cc3ccc(C)cc3)C2)c1 (stereo not drawn)	i	i	i	i	i	i
Cc1ccc2c(c1)C(=O)N1[C@H]3c4ccccc4OC[C@@H]3[C@H](c3ccccc3)[C@]1(C)C(=O)N2	i	i	i	52.7	i	i
NC(=O)C1CCN(Cc2ccc(OCc3ccccc3)cc2)CC1	i	i	i	i	i	i
COc1ccc(CNS(=O)(=O)c2c(C(=O)N3CCCCCC3)c(C)n(C)c2C)cc1	26	i	i	i	i	i
O=C(NCc1ccco1)c1nnc(Cc2ccc(Cl)cc2)o1	i	i	i	39.1	i	i
CCOC(=O)c1ccc(N=c2sc(C(=O)OC)cc(=O)n2Cc2ccco2)cc1	i	i	i	i	i	i
CCc1cc(C(=O)OC)c(NC(=O)c2ccoc2C)s1	i	i	i	i	i	i
NC(=O)c1ccsc1NC(=O)c1ccc([N+](=O)[O-])o1	i	i	i	i	i	i
COc1ccc(CCNC(=O)c2cc3ccc(Cl)cc3nc2N)cc1	33	i	i	i	i	i
Cc1oc2c(c(=O)c1C)C(=O)CC(c1ccccc1)C2 (stereo not drawn)	i	i	i	i	i	i
O=C(Nc1nnc(-c2ccc3c(c2)CCCC3)o1)C1COc2ccccc2O1 (stereo not drawn)	25.5	i	i	i	i	i
